Among the data in PubChem BioAssay AID602396 (The Scripps Research Institute Molecular Screening Center, 2012) are inhibition values, retold here.

Out of some 360,000 compounds screened, about 460 (0.13%) were called active.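 The calls were made as follows: active = inhibition above the mean inhibition of all tested compounds plus 3 SD (cut at about 73% in these data); inactive = the rest.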 The full list was thinned out, with actives kept by preference.

The target in this test is Nuclear receptor subfamily 5 group A member 2 (Homo sapiens) (UniProt O00482). The experiment in a line: LRH-1 (NR5A2) inverse agonists, primary screen, cell-based, luminescence, HEK293T, StAR-luciferase reporter (AID 602396).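 Also: 0% = DMSO wells and 100% = reporter-only cells lacking LRH-1.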 Conditions: LRH-1 transfected, 24 h, at 3.6 µM, stronger effect = higher value. For orientation: A reporter such as luciferase makes a cellular process visible.
Sequence of Nuclear receptor subfamily 5 group A member 2 (Homo sapiens) (O00482 whole entry, looked up): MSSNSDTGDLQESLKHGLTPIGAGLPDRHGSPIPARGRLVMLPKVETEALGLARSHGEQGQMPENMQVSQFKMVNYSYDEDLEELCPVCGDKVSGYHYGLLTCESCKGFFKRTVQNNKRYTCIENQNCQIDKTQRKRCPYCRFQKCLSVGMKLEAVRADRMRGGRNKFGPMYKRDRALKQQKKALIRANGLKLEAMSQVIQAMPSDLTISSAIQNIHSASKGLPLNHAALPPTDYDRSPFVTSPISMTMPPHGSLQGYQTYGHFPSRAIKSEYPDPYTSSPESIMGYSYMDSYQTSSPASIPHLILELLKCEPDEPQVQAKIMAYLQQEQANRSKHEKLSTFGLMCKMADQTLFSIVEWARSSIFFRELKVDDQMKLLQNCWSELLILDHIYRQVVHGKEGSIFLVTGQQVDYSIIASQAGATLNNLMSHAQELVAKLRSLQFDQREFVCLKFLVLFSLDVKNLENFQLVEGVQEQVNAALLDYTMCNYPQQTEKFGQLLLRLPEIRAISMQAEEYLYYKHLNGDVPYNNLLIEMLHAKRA
As usually defined, the inhibition is the drop in the measured response relative to a control, in per cent. As for `COc1ccc(CCn2c(NN=C3CCCC3)nc3c2c(=O)[nH]c(=O)n3C)cc1`, the inhibition was 14% (inactive). On to `Cc1ccc(C)c(S(=O)(=O)Nc2cc(C)on2)c1`, for which the inhibition is 13.7% (inactive). As to `CCOCCCNC(=O)C(NC(=O)c1ccc(=O)[nH]c1)c1ccc(Cl)cc1` (stereo not given), the inhibition is 11.9% (inactive). In the case of `CN(C)S(=O)(=O)c1ccc(Oc2ccc(S(=O)(=O)N(C)C)cc2)cc1`, the inhibition was 26% (inactive).

Regarding `CC1(C)CC(N2CCN(C(c3ccccc3)c3ccccc3)CC2)=CC(=[N+]2CCCCC2)C1`, the inhibition was 91.7% (active). In the case of `CC(C)N(C)C(=O)CCc1nnc(CCc2c[nH]c3ccccc23)o1` it was 18.1% (inactive); in that of `Cc1cc(C(=O)NNC(=O)CCC2CCCCC2)c(C)o1`, 2.29% (inactive). Regarding `OCCCNc1nccc(-c2cc(Nc3cccc(Cl)c3)ncn2)n1`, the inhibition was 96.8% (active).

In the case of `CC[C@H](C)[C@@H](C(=O)N1CCNCC1)n1cc([C@@H](N)Cc2ccc(O)cc2)nn1`, the inhibition was 5.8% (inactive). For the compound `CCOc1ccc(Br)cc1S(=O)(=O)Nc1ccc(C(=O)OC(C)C(=O)N(C)c2ccccc2)cc1` (stereo not given), the inhibition was -9.98% (inactive). For `O=C(Nc1nnc(CCN2CCCCC2)s1)c1cccc(Cl)c1`, the inhibition was 0.75% (inactive). With `O=C(O)CCC(=O)N(Cc1ccco1)c1nc(-c2ccccc2)cs1`, the inhibition was -15.1% (inactive). `O=C(NCCOc1cccnc1)c1ccc(OC2CCN(Cc3ccccn3)CC2)cc1`: the inhibition is 90.4% (active). Under `CCOc1ccc(Br)cc1S(=O)(=O)Nc1cccc(S(=O)(=O)N(CC)CC)c1` stands -37.2% (inactive); under `COc1ccc(Cl)cc1NS(=O)(=O)c1cccc(C(=O)NCC2CCCO2)c1` (stereo not given), 10.9% (inactive). With `O=C1CN(C(=O)COC(=O)c2cnc(Cl)c(Cl)c2)c2ccccc2N1`, the inhibition is 0.85% (inactive). Take `CC12CN(NC(=O)c3ccc(Cl)cc3)C3(C#N)CC1CCC23C` (stereo not given): the inhibition is 8.96% (inactive). `Cc1ccc(-n2c(=O)cc(N3CCN(Cc4ccccc4)CC3)[nH]c2=O)cc1`: the inhibition is 8.9% (inactive). On to `CCOC(=O)N1CCN(S(=O)(=O)c2cc3c(cc2C)NC(=O)CO3)CC1`, for which the inhibition was 12.8% (inactive). Under `O=[N+]([O-])c1ccc2c(c1)C(O)n1nc(-c3ccccc3)nc1S2` (stereo not given) stands -9.43% (inactive). Regarding `NC(N)=N/N=C/c1ccc(OCc2ccc(Cl)cc2Cl)cc1`, the inhibition is -0.41% (inactive). Under `COc1ccc(C2CC(=O)Oc3ccc(C(C)(C)C)cc32)cc1` (stereo not given) stands 21.2% (inactive).

With `CCn1nc(C)cc1C(=O)N1CCCC(C(=O)c2cccc(OC)c2)C1` (stereo not given), the inhibition was 6.22% (inactive).

Turning to `O=C(NC(Nc1nc2ccc([N+](=O)[O-])cc2s1)(C(F)(F)F)C(F)(F)F)c1ccccc1`, the inhibition is 97.9% (active).

As for `CCCCCCCC[n+]1cccc(C(=O)N2c3c(nc(N)[nH]c3=O)NC(C)C2C)c1` (stereo not given), the inhibition was 4.18% (inactive).

Regarding `O=C(Nc1cccc(S(=O)(=O)N2CCCC2)c1)c1cncc(Br)c1`, the inhibition was -0.97% (inactive). In the case of `CC(C)c1ccc(NC(=O)C2CCCN(S(=O)(=O)c3cccnc3)C2)cc1` (stereo not given), the inhibition was -1.1% (inactive).

`Cc1nn(-c2ccccc2)c2c1C(=O)NC(=O)C(C)(C)C2`: the inhibition is 10.2% (inactive).

As for `CC(=O)NS(=O)(=O)c1ccc2c(c1)Cc1cc(S(=O)(=O)NC(C)=O)ccc1-2`, the inhibition was 9.84% (inactive). `CCCCN(C=O)c1c(CC)nc2c(OCCC3CCCCC3)cccn12`: the inhibition was -7.2% (inactive). Take `COc1ccc(NS(=O)(=O)c2ccc(O)c(C(=O)OCC(=O)NC3CCCCC3)c2)cc1`: the inhibition is 0.7% (inactive).

On to `CCCCn1c(=S)[nH]c2ncccc2c1=O`, for which the inhibition is 0.69% (inactive). Under `COc1ccc(C)cc1NC(=O)CSc1cccc[n+]1[O-]` stands -14.4% (inactive); under `C[C@@H]1CN([C@@H](C)CO)C(=O)CCCn2cc(nn2)CO[C@H]1CN(C)S(=O)(=O)c1ccc(-n2cccn2)cc1`, 1.12% (inactive). On to `COc1cc(OC)c2c(c1)OC(=O)CC2c1cc(OC)c(OC)c(OC)c1` (stereo not given), for which the inhibition was 2.48% (inactive). Turning to `CCN(CC(=O)NCc1cccs1)C(=O)c1ccc(OC)c(S(=O)(=O)N2CCOCC2)c1`, the inhibition is -9.13% (inactive). In the case of `O=C(NC1CCC(O)CC1)c1ccccc1OCc1ccc(F)cc1` (stereo not given) it was 21.9% (inactive).

In the case of `Cc1ccc(CNC(=O)C2CCCN2S(=O)(=O)c2ccc3c(c2)C(C)(C)C(=O)N3C)cc1` (stereo not given), the inhibition was 4.35% (inactive).

Consider `C=CCSC(CC)(CC)C(N)=O`, for which the inhibition was 16.1% (inactive). As to `CCN(CC)CCCNC(=O)c1c(O)c2cc(F)cc3c2n(c1=O)C(C)CC3` (stereo not given), the inhibition is -10.8% (inactive).

`CCCCn1c(N)c(N(CC)C(=O)c2ccccc2C(F)(F)F)c(=O)[nH]c1=O`: the inhibition is -19.4% (inactive).

Regarding `CN(C)S(=O)(=O)c1ccc(N2CCCC2)c(C(=O)Nc2cccc(F)c2)c1`, the inhibition is 8.36% (inactive). In the case of `O=C(CC(O)(C(F)(F)F)C(F)(F)F)Nc1ccc(Cl)c(Cl)c1` it was 100% (active); in that of `COC1=CC(=O)OC(C)(c2ccccc2)C1` (stereo not given), -28% (inactive); in that of `CC(=O)N1CCSc2ccc(S(=O)(=O)N3CCC(C)CC3)cc21`, 2.83% (inactive). As for `COc1ccc(C2(C)ON(c3ccccc3C(F)(F)F)C2=O)cc1` (stereo not given), the inhibition was -1.81% (inactive). For the compound `CC(=O)Nc1ccc(SC[C@H](Cc2ccccc2)N2CC[C@@H](C)CCC2=O)cc1`, the inhibition was -2.81% (inactive). Turning to `CCCCCN(C(=O)NC(=O)Nc1cccc(C)c1C)S(C)(=O)=O`, the inhibition was -7.26% (inactive). As for `COc1ccc(Cn2c(-c3ccc(Cl)cc3)c[n+]3ccccc23)cc1`, the inhibition is -37.2% (inactive). On to `Cc1cnc(C(=O)Oc2cccc(Cl)c2Cl)cn1`, for which the inhibition was 10.5% (inactive). In the case of `Cn1c(=O)c2c(nc(OCc3cccnc3)n2Cc2ccccc2)n(C)c1=O`, the inhibition was -21.8% (inactive). As to `N/C(=N\S(=O)(=O)c1cc(C(F)(F)F)cc(C(F)(F)F)c1)c1cccs1`, the inhibition is 10.3% (inactive). As for `CCOc1ccc(CCNC(=O)COC(=O)c2ccc(C)c(S(=O)(=O)N3CCOCC3)c2)cc1OCC`, the inhibition is -2.87% (inactive).

Take `Cn1cc(CNC(=O)c2ccc(OC3CCN(Cc4ccccn4)CC3)cc2)cn1`: the inhibition was 16.2% (inactive). Take `Cc1ccc(/C=C/C(=O)OCC(=O)Nc2cccnc2Cl)cc1`: the inhibition was -17.1% (inactive).

Consider `Nc1nc(SCC(=O)NNc2c(Cl)cc(Cl)cc2Cl)n[nH]1`, for which the inhibition is 14.2% (inactive). With `N#Cc1ccc(CN2CCN(CC(=O)Nc3ccccc3C(=O)NC3CC3)CC2)cc1`, the inhibition was 9.21% (inactive). `C=CCc1cc(S(=O)(=O)c2ccc(O)c(CC=C)c2)ccc1O`: the inhibition was 11.4% (inactive). Take `Cc1ccc(S(=O)(=O)N2CC[C@H]3[C@@H](C2)C(=O)C[C@@H](c2ccccc2)N3S(=O)(=O)c2ccc(C)cc2)cc1`: the inhibition was -11.8% (inactive). In the case of `COC(=O)c1ccc(CSc2ccc(S(=O)(=O)N3CCCCC3)cn2)cc1` it was 0.83% (inactive); in that of `CC[C@H]1CN2CCc3cc(OC)c(OC)cc3[C@@H]2C[C@@H]1C[C@H]1NCCc2cc(OC)c(OC)cc21`, 103% (active).

As for `COCCCN1C(=O)C(=O)/C(=C(/O)c2ccc(S(=O)(=O)N3CCOCC3)cc2)C1c1ccc(F)cc1` (stereo not given), the inhibition is 9.93% (inactive).

Regarding `COC(=O)c1cccc(C(=O)N2CCC(CCC(=O)NCc3ccc(F)cc3)CC2)c1`, the inhibition was 11.6% (inactive). For the compound `COC(=O)Cc1cnc(NC(=O)CSc2nc(C(C)C)cc(=O)[nH]2)s1`, the inhibition is 7.32% (inactive). With `CC(C)CCC(=O)Nc1cc(S(=O)(=O)N2CCOCC2)ccc1N1CCCC1`, the inhibition was 6.05% (inactive). In the case of `COc1cccc2c1C(=O)c1c(O)c3c(c(O)c1C2=O)CC(O)(C(C)=NNC(=O)c1ccc(Cl)c(Cl)c1)CC3OC1CC(N)C(O)C(C)O1` (stereo not given), the inhibition was 95.6% (active).

With `O=C(Nc1ccc(Cl)c(Cl)c1)N1CC=C(c2ccccc2)CC1`, the inhibition is -22.6% (inactive).

Take `CCn1c(C)nc2c1C(=O)c1ccccc1C2=O`: the inhibition is -4.55% (inactive). Turning to `COc1ccc(N(C(=O)c2ccc(C)cc2)S(=O)(=O)c2cccs2)cc1`, the inhibition is 2.34% (inactive). In the case of `CCOCCCNC(=O)c1cn(CC(C)C)c(=O)c2c1c1ccccc1n2C`, the inhibition is 0.96% (inactive).

Regarding `CCCn1c(C)cc(C(=O)COC(=O)c2c(C)nn(-c3ccccc3)c2C)c1C`, the inhibition was 7.52% (inactive).

With `Cc1ccc(OS(=O)(=O)c2ccc(-c3csc(C)n3)s2)c(C)c1`, the inhibition was -6.88% (inactive).

On to `CCN1/C(=C\c2ccc3ccccc3[n+]2CC)Sc2cc(C)ccc21`, for which the inhibition was 93.7% (active).

`COc1cccc(CNS(=O)(=O)c2cc3c(cc2C)n(C)c(=O)c(=O)n3C)c1`: the inhibition is 1.81% (inactive).

Consider `O=S(=O)(c1ccc(F)cc1)N1CCN(Cc2ccccc2C(F)(F)F)CC1`, for which the inhibition was 10.2% (inactive). As to `CC(Nc1nc(C(F)(F)F)nc2ccccc12)c1cccs1` (stereo not given), the inhibition was 14.1% (inactive). Take `COCCn1c(C)cc(C(=O)COC(=O)CNC(=O)c2ccco2)c1C`: the inhibition was 5.6% (inactive). As for `CCc1nc2c(OCc3ccc(F)c(F)c3)cccn2c1N(C)C(=O)c1ccco1`, the inhibition is -12.9% (inactive). Under `C=CCn1c(SCC(=O)c2c(N)n(C)c(=O)n(C)c2=O)nc2sc(CC)cc2c1=O` stands -16.9% (inactive). `Cc1cc(NC(=O)COC(=O)/C=C/c2ccc(C)o2)no1`: the inhibition was -7.21% (inactive). Consider `O=C(Nc1cc(-c2ccccc2)nn1-c1ccccc1F)c1ccc([N+](=O)[O-])cc1`, for which the inhibition is -5.47% (inactive). As for `COc1ccc(S(=O)(=O)N2CCCCC2)cc1NC(=O)C1CC(=O)N(c2ccc3c(c2)OCCO3)C1` (stereo not given), the inhibition was 8.99% (inactive). In the case of `COc1ncnc2c1N=C1CC(C)(C)CC(N)=C1S2` it was 22.7% (inactive); in that of `CC(=O)N1CCC(C(=O)OCc2ccc(Cl)cc2)(c2ccccc2)CC1`, -12.7% (inactive); in that of `Cc1cc(Nc2ccc(C)c(C)c2)n2ncnc2n1`, 18.7% (inactive). In the case of `COc1ccccc1-n1ccnc(SCC(=O)NC2CCCCC2)c1=O` it was 1.62% (inactive). On to `COC(=O)[C@]1(C)N[C@H](CN(C)C(=O)c2ccc(C(C)(C)C)cc2)[C@@H]2C(=O)N(C)C(=O)[C@@H]21`, for which the inhibition is -20.1% (inactive). Consider `Cc1cccc2cc(CN(C(=O)c3cccs3)c3ccccc3)c(=O)[nH]c12`, for which the inhibition is -23.1% (inactive). Consider `CCOC(=O)c1sc(N(Cc2ccccc2)C(=O)CN2C(=O)CN(C)C2=O)nc1C`, for which the inhibition is -6.11% (inactive). Under `CCc1ccccc1N1CN(Cc2ccco2)CNC1=S` stands -20.8% (inactive).
